Hit rate of the full screen: of about 290,000 compounds, about 2,000 (0.69%) were called active. The sample holds actives, similar compounds and a random draw of the others, so the mix is not that of the screen. Unmarked numbers belong to inactive results. Rule as the data show it: active = activity change below about -30%; inactive = the rest, inconclusive results apart.
experiment: qHTS Assay for Inhibitors of Fructose-1,6-bisphosphate Aldolase from Giardia Lamblia: Coupling assay counterscreen; settings: coupling enzyme system counterscreen, AmpLite Red fluorescence; at 58.2 µM (top of the series)
Procedure, shortened: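 Fluorescence at 525 nm excitation and 598 nm emission measured inhibition of the coupled detection system without aldolase. Compounds (at 57.5 uM final) were preincubated 10 min at room temperature with coupling enzyme reagent before a 20 min substrate/AmpLite Red step.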
% is scaled to controls: 0 for no effect and ±100 for the full control effect.

Structure (SMILES) | activity change, negative = inhibition
O=C(CN1CCOCC1)N/N=C/c1ccc(-c2ccc(Br)cc2)o1 | -3.01%
CC1(C)c2[nH]c3ccccc3c2C[C@H]2C(=O)N(N)CC(=O)N21 | 2.07%
CCOc1ccc2[nH]c(=O)c(C(c3nnnn3CCOC)N3CCOCC3)cc2c1 (centres undefined) | -2.27%
Cc1cccnc1NC(=O)CSc1nnc(COc2ccc(C(C)C)cc2)n1C | -3.92%
Cc1ccc(C(=O)N2CCCCCC2)cc1Br | 0.385%
CN(C)c1ccc(NC(=O)CSc2n[nH]c(-c3ccco3)n2)cc1 | 0.0598%
Cc1cccc(OCC(=O)NCCNC(=O)c2cccnc2)c1 | 0.0752%
COc1ccc2[nH]cc(CCNc3cc(-c4ccccc4CN(C)C)ncn3)c2c1 | -1.84%
O=C(CSc1cccc[n+]1[O-])c1ccc(-c2ccccc2)cc1 | -0.455%
N#CC1=C(N)Oc2n[nH]c(CSc3ccccc3)c2C12C(=O)Nc1ccccc12 (centres undefined) | -1.05%
O=c1o[nH]c(-c2ccccc2)c1N=Nc1c(F)cccc1Cl | 5.04%
N#Cc1c(-c2ccccc2)cc(-c2ccccc2)nc1SCC(=O)O | 5.25%
Cc1c(C)c2ccc(OCC(=O)N3CCN(c4cccc(Cl)c4)CC3)cc2oc1=O | 1.47%
Cc1ccc(OCc2nnc(SC3CCc4ccccc4C3=O)n2C)cc1 (centres undefined) | -79.8% (active)
COc1ccc2c(c1)C(=C(C#N)C#N)C(=O)N2CCc1ccccc1 | -35.5% (active)
Cc1[nH][nH]c(=O)c1C(c1ccc2c(c1)OCO2)c1c(C)[nH][nH]c1=O | -3.39%
C=C1C([C@@]2(C)C(OC(C)=O)CC(=O)O[C@@](C)(COC(C)=O)C2CC(=O)OC)C(OC=O)C(OC(=O)C(O)C(C)CC)[C@]2(C)C(c3ccoc3)CC(=O)C12O (some centres undefined) | -3.85%
Cc1cc(CNC(=O)C2CCC(=O)N(CCc3ccc(Cl)cc3)C2)no1 (centres undefined) | 2.61%
Cc1c(Cl)cccc1NC(=O)NCc1ccc(C)n1C | 0.306%
O=C1C2C(c3ccccc3)CC=CC2C(c2ccoc2)N1Cc1ccccc1 (centres undefined) | 8.25%
Cc1cc(C)cc(C(=O)NCCN2CCOCC2)c1 | 0.78%
COc1ccc(S(=O)(=O)Nc2c(C)n(C)n(-c3ccccc3)c2=O)cc1 | 0.385%
Cc1cccc2[nH]c(CN(C)C(=O)C3CCC(=O)N(CCc4ccccc4)C3)nc12 (centres undefined) | 2.15%
O=C(NCc1ccccn1)c1ccc2nc(-c3ccco3)c(-c3ccco3)nc2c1 | -38.7% (active)

Structure (SMILES) | activity change, negative = inhibition
CC1(C)Cc2ccccc2-c2[nH]c(=S)[nH]c(=O)c21 | 2.14%
C=CCn1c(N)c(S(=O)(=O)c2cccs2)c2nc3ccccc3nc21 | -35.3% (active)
O=C1c2ccccc2C(=O)N1c1cccc2ccccc12 | 2.72%
Cc1ccccc1-n1nc(C)c2cc(C(=O)NC3CC3)sc21 | 5.2%
Cc1c(S(=O)(=O)O)oc2c1C(=O)C(=O)c1c-2ccc2c1CCCC2(C)C | -38.9% (active)
O=[N+]([O-])c1ccc(N(CCO)Cc2ccccc2)c([N+](=O)[O-])c1 | -1.63%
COC(=O)C1=C(C(=O)OC)[C@@H]2Nc3ccccc3[C@@]23C[C@@H](C(=O)OC)N(S(=O)(=O)c2ccc([N+](=O)[O-])cc2)C3=N1 | -1.96%
Cc1ccc(-c2c3c(=O)n(C)c(=O)n(C)c3cn2-c2ccccc2O)cc1 | -32% (active)
Cc1cc(C)c(C#N)c(N2CCC(C(N)=O)CC2)n1 | 0.379%
Cc1ccccc1-n1nc(C)c2c1N=C1C(Cl)=CC(Cl)=CN1C2c1ccc(C(=O)O)cc1 (centres undefined) | -39.1% (active)
COC(=O)c1ccc(OCC(=O)NC(C)(C)C)cc1 | -2.25%
O=C(Nc1nnc(-c2ccccc2F)s1)c1ccccc1F | -1.59%
CCCC(=O)N1CCC(CCC(=O)NC2CC2)CC1 | 0.0768%
CC(c1ccccn1)N(C)C(=O)c1ccc2nc(Cc3cccc(Cl)c3)oc2c1 (centres undefined) | 1.38%
CC(C)N(C(=O)c1ccc(-c2ccccc2F)cc1)C(C)C | -0.0112%
COC(=O)c1ccc(CNC(=O)C2CCC(=O)N(Cc3ccccn3)C2)cc1 (centres undefined) | 0.556%
COc1cc(N=Cc2c(O)[nH]c3ccccc23)cc(OC)c1OC | -1.7%
COc1ccc(-c2c(-c3ccc(OC)cc3O)nc(C)nc2C(F)(F)F)cc1 | 2.62%
CCOC(=O)C1=C(C(=O)OCC)C(C(=O)OCC)N(S(=O)(=O)C(F)(F)F)c2ccccc21 (centres undefined) | 0.565%
Cn1c(CCN2CCCC2)nc2cc(NS(=O)(=O)c3ccccc3)ccc21 | -1.06%
CC(C)Oc1c(Br)cc(Br)cc1/C=N/NC(N)=S | -0.43%
COc1ccccc1C1C(C(N)=O)=C(C)Nc2nc(CCCO)nn21 (centres undefined) | 1.82%
CCOC(=O)c1c(C)[nH]c(C(=O)NCc2ccccc2OC)c1C | 6.66%
COc1ccc(C(=O)NC2=NCCS2)c(OC)c1 | 0.219%

Structure (SMILES) | activity change, negative = inhibition
Cc1ccc(C(=O)NC2CCN(C(=O)Nc3ccc(F)cc3)CC2)cc1 | -0.456%
O=C(N/N=C/c1c(Cl)[nH]c2ccccc12)c1sc2ccccc2c1Cl | -8.68%
CCc1ccccc1NC(=O)CN(C)C(=O)COc1ccc(C)nc1[N+](=O)[O-] | -2.08%
CCN1C(=S)N[C@@H](c2cccc(C(F)(F)F)c2)C(C(=O)OC)=C1C | 2.17%
CN1c2ccc([N+](=O)[O-])cc2C(C)(C)C12C=Cc1cc(C(=O)O)ccc1O2 (centres undefined) | 6.4%
CCCCN1C(=O)/C(=C(/C#N)C(N)=O)c2ccccc21 | -19.4%
CNS(=O)(=O)c1ccc(NC(=O)Nc2ccc3c(c2)OCO3)cc1 | -1.22%
COc1ccc(N2C(=O)c3ccccc3NC2c2ccc(OC)c(CN3CCOCC3)c2)cc1 (centres undefined) | -1.28%
COc1cc(NC(=O)c2ccccc2)c(OC)cc1NC(=O)Cc1ccccc1 | -0.254%
CN(CCOc1ccccc1)C(=O)c1cc(COc2c(F)cccc2F)on1 | -0.542%
N#Cc1cccc(NC(=O)CN2CCCCCC2)c1 | 0.599%
O=C(O)CCC(=O)NCc1ccc2[nH]c3c(c2c1)CCCC3 | -41.3% (active)
O=C(Nc1nnc(S(=O)(=O)N2CCCCCC2)s1)c1cccc(Br)c1 | -13.3%
CC(C)(C)OC(=O)NCCCCC1=CC2=CC(=O)C(C)(OC(=O)c3cccs3)C(=O)C2=CO1 (centres undefined) | 0.595%
O=C(Nc1ccccc1N1CCOCC1)c1ccc(OCc2cscn2)cc1 | -3.06%
Cc1cccc(OCCC(=O)Nc2ccccc2C(N)=O)c1 | -1.3%
COc1cccc(OCc2cc(C(=O)N3CCN(C(=O)c4ccco4)CC3)no2)c1 | -0.102%
CCn1c(CNc2ccc(OC)cc2)nnc1SCC(=O)c1ccc(OC)cc1 | -36.8% (active)
C[C@@H](O)[C@@H]1NC(=O)[C@H](CCCCN)NC(=O)[C@H](Cc2c[nH]c3ccccc23)NC(=O)[C@H](Cc2ccccc2)NC(=O)[C@H](Cc2ccccc2)NC(=O)[C@H](CC(N)=O)NC(=O)[C@H](CCCCN)NC(=O)[C@@H](NC(=O)[C@@H]2CCCN2)CSSC[C@@H](C(=O)N[C@@H](CCCCN)C(=O)O)NC(=O)[C@H](CO)NC(=O)[C@H](CO)NC(=O)[C@H](Cc2ccccc2)NC1=O | -0.403%
O=C(Nc1cccc2ncccc12)C(Cl)(Cl)Cl | 0.503%
COc1ccc(-c2c3c(=O)n(C)c(=O)n(C)c3cn2-c2cccc(OC)c2)cc1 | 3.67%
COc1ccc(C=Nc2cccc3ncccc23)cc1 | -34.4% (active)
COc1cc(NC(=O)C2CCN(c3cnccn3)CC2)cc(OC)c1 | -3.56%
C=C[C@](C)(O)CCC1C(=C)CCC2[C@@](C)(CO)CCC[C@@]12C (some centres undefined) | 1.09%

Structure (SMILES) | activity change, negative = inhibition
COc1ccc2c(c1)C=CC1(O2)N(CCO)c2ccccc2C1(C)C (centres undefined) | -47.2% (active)
O=C(CCCn1c(SCC(=O)c2ccccc2)nc2ccccc2c1=O)NCC1CCCO1 (centres undefined) | -0.079%
N#Cc1c(N)sc2c1CCN(C(=O)OCc1ccccc1)C2 | -39.2% (active)
CC(=O)n1c(C=Nc2ccccc2)c(O)c2ccccc21 | 0.601%
CC(C)(C)c1ccc(SCCc2ccncc2)cc1 | 1.38%
C=C1CCN(Cc2ccc(OC)cc2)S(=O)(=O)c2ccccc21 | -9.95%
Cc1cc2c(cc1S(=O)(=O)NCc1ccc(Cl)cc1)OCC(=O)N2 | 1.64%
CSC(=S)N/N=C/c1c[nH]c2ccccc12 | -0.216%
CCOc1ccc(NC(=O)CCC(=O)N/N=C/c2ccc([N+](=O)[O-])s2)cc1 | 0.71%
C=CC1=C2C=C(C3CC3)N(CC(C)C)C=C2C(=O)C(C)(OC(=O)c2ccco2)C1=O (centres undefined) | -42.6% (active)
CN(NS(=O)(=O)c1cccs1)c1ncc(C(F)(F)F)cc1Cl | 1.61%
CC(=O)Oc1cc2c(C(=O)NCCN3CCOCC3)c(C)oc2c2ccccc12 | -40.7% (active)
Oc1c(C=Nc2cccc3nsnc23)ccc2ccccc12 | -48.9% (active)
CCOC(=O)C1(CCOc2ccccc2)CCN(Cc2cc(OC)c(O)cc2Cl)CC1 | -3.97%
CCOC(=O)c1c(C)[nH]c2c1-c1ccccc1C(=O)C2=O | -46.9% (active)
COc1cccc(-c2cc(NCCc3c[nH]c4ccc(OC)cc34)ncn2)c1 | -31% (active)
c1ccc2cc3c(NCCN4CCOCC4)ccnc3cc2c1 | -52.2% (active)
COc1cc2c(C(=O)N3CCN(C)CC3)c(CSc3ccccc3)n(C)c2cc1Br | 1.25%
Oc1ccc2ccccc2c1N=Nc1nccs1 | -6.8%
O=C(CN1C(=O)c2ccccc2C1=O)NCc1ccc(C(=O)O)cc1 | 0.209%
O=C(NC1CC1)C1=C[C@H](c2c[nH]c3ccccc23)C[C@H](OCc2ccc(CO)cc2)O1 | -9.68%
N#Cc1c(N2CCCCC2)nc(N)c2c(N)nc(SCC(=O)O)cc12 | -31.7% (active)

Reference: PubChem BioAssay AID2472 (National Center for Advancing Translational Sciences (NCATS), 2010)
